The results in this text go back to publication PMC10812921, “Transcriptional Coactivator BOB1 (OBF1, OCA-B) Modulates the Specificity of DNA Recognition by the POU-Domain Factors OCT1 and OCT2 in a Monomeric Configuration”.

Experiment [1] deals with POU1 (OCT1 POU domain) (human, UniProt P14859 260-458). The experiment in a line: EMSA-SELEX-seq; no BOB1; 20 mM Tris-HCl pH 7.6, 140 mM NaCl, 10% glycerol, 0.5 mM EDTA, 0.05% Triton X-100, 0.1 mg/mL BSA, 0.1 mg/mL poly(dI-dC), 5 mM DTT, room temperature, 20 min; high values mean tight binding. As to conditions: protein: recombinant; dsDNA, one strand shown. In a few lines: (§1)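 After expression in E. coli BL21, tagged POU-domain proteins were purified under denaturing conditions and then renatured. Each binding reaction held 30 ng protein and 300 ng of a PCR-amplified double-stranded random 35-nt library in 20 μL Tris–HCl pH 7.6 binding buffer, with or without 28 ng coactivator protein, for 20 min at RT. Bands holding complexes were cut from native 6% PAGE, eluted and PCR-amplified across four rounds, and the output was Illumina-sequenced. The value given for binding preference is the share, in percent, of sequenced 8-mers fitting a motif pattern.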
Background: Mobility shift assays separate free from complexed probe on a gel.

Experiment [2] deals with T1, POU2 (OCT2 POU domain) (human, UniProt P09086 175-386).
T1 sequence: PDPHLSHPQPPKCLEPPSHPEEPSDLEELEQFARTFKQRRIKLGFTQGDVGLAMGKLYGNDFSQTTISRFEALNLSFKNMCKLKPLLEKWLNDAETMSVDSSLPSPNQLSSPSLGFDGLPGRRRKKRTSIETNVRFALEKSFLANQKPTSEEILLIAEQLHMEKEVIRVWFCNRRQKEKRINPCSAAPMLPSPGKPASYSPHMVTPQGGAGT
The description is as above. Particulars: protein: recombinant; dsDNA, one strand shown. In a few lines:
as §1

Experiment [3] deals with POU1 (OCT1 POU domain);BOB1 (OBF1, OCA-B) (human;human, UniProt P14859;Q16633 260-458;1-256, |). The experiment in a line: EMSA-SELEX-seq; with BOB1 (ternary complex band); 20 mM Tris-HCl pH 7.6, 140 mM NaCl, 10% glycerol, 0.5 mM EDTA, 0.05% Triton X-100, 0.1 mg/mL BSA, 0.1 mg/mL poly(dI-dC), 5 mM DTT, room temperature, 20 min; high values mean tight binding. Particulars: protein: recombinant;recombinant; copies: 1;1; dsDNA, one strand shown. In a few lines: as §1

In experiment [4] the target is T2, POU2 (OCT2 POU domain);BOB1 (OBF1, OCA-B) (human;human, UniProt P09086;Q16633 175-386;1-256, |).
T2 sequence 1: T1 sequence
T2 sequence 2: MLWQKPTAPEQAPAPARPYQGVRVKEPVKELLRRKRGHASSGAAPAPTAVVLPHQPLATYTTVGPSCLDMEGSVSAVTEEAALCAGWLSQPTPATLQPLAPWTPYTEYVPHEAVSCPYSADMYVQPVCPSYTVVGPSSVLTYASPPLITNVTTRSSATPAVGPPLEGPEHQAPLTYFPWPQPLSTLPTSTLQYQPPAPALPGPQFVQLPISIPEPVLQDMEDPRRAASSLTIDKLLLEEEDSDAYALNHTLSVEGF
The description is as above. As to conditions: protein: recombinant;recombinant; copies: 1;1; dsDNA, one strand shown. In a few lines:
as §1

POU1 (OCT1 POU domain), sequence (P14859 260-458): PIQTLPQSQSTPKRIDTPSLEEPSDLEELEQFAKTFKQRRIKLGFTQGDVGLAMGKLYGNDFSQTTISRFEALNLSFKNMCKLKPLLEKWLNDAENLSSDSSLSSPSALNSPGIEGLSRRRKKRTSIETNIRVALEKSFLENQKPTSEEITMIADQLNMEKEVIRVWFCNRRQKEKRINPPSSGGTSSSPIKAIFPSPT

For ACGGAAAA, the binding signal is 0.0515 % of ANNNNAAN 8-mers in experiment [1], 0.0478 % of ANNNNAAN 8-mers in experiment [2], 0.0593 % of ANNNNAAN 8-mers in experiment [3] and 0.0446 % of ANNNNAAN 8-mers in experiment [4].
The corresponding values for AGGTTAAC are 0.032 % of ANNNNAAN 8-mers, 0.0293 % of ANNNNAAN 8-mers, 0.0324 % of ANNNNAAN 8-mers and 0.0338 % of ANNNNAAN 8-mers.
In the case of AGGTGAAT, the binding signal in experiment [1] is 0.108 % of ANNNNAAN 8-mers; in experiment [2], 0.119 % of ANNNNAAN 8-mers; in experiment [3], 0.071 % of ANNNNAAN 8-mers; in experiment [4] it was 0.102 % of ANNNNAAN 8-mers.
The corresponding values for ACACCAAT are 0.0187 % of ANNNNAAN 8-mers, 0.0173 % of ANNNNAAN 8-mers, 0.0168 % of ANNNNAAN 8-mers and 0.019 % of ANNNNAAN 8-mers.
The corresponding values for ATTTGAAC are 0.0496 % of ANNNNAAN 8-mers, 0.0558 % of ANNNNAAN 8-mers, 0.0745 % of ANNNNAAN 8-mers and 0.0553 % of ANNNNAAN 8-mers.
The corresponding values for AACTTAAC are 0.0294 % of ANNNNAAN 8-mers, 0.0288 % of ANNNNAAN 8-mers, 0.0234 % of ANNNNAAN 8-mers and 0.0248 % of ANNNNAAN 8-mers.
For the sequence ATATTAAG, the binding signal in experiment [1] is 0.196 % of ANNNNAAN 8-mers; in experiment [2], 0.214 % of ANNNNAAN 8-mers; in experiment [3], 0.0882 % of ANNNNAAN 8-mers; in experiment [4], 0.117 % of ANNNNAAN 8-mers.
For ATATTAAC, the binding signal in experiment [1] was 0.151 % of ANNNNAAN 8-mers; in experiment [2] it was 0.189 % of ANNNNAAN 8-mers; in experiment [3], 0.0667 % of ANNNNAAN 8-mers; in experiment [4], 0.0751 % of ANNNNAAN 8-mers.
Take ATACCAAG: the binding signal in experiment [1] is 0.0252 % of ANNNNAAN 8-mers; in experiment [2], 0.0334 % of ANNNNAAN 8-mers; in experiment [3], 0.0238 % of ANNNNAAN 8-mers; in experiment [4], 0.0305 % of ANNNNAAN 8-mers.
For ACAAGAAC, in that order: 0.0214 % of ANNNNAAN 8-mers, 0.0201 % of ANNNNAAN 8-mers, 0.0144 % of ANNNNAAN 8-mers and 0.0297 % of ANNNNAAN 8-mers.
The corresponding values for ACAGTAAA are 0.0481 % of ANNNNAAN 8-mers, 0.0414 % of ANNNNAAN 8-mers, 0.0531 % of ANNNNAAN 8-mers and 0.0338 % of ANNNNAAN 8-mers.
As for AGTGTAAC, the binding signal in experiment [1] was 0.0217 % of ANNNNAAN 8-mers; in experiment [2], 0.015 % of ANNNNAAN 8-mers; in experiment [3], 0.0234 % of ANNNNAAN 8-mers; in experiment [4], 0.0272 % of ANNNNAAN 8-mers.
For ATGAAAAG, in that order: 0.135 % of ANNNNAAN 8-mers, 0.106 % of ANNNNAAN 8-mers, 0.175 % of ANNNNAAN 8-mers and 0.0867 % of ANNNNAAN 8-mers.
The corresponding values for ATGTCAAT are 0.0828 % of ANNNNAAN 8-mers, 0.0869 % of ANNNNAAN 8-mers, 0.0722 % of ANNNNAAN 8-mers and 0.0743 % of ANNNNAAN 8-mers.
For ATTAGAAA, in that order: 0.0995 % of ANNNNAAN 8-mers, 0.106 % of ANNNNAAN 8-mers, 0.0738 % of ANNNNAAN 8-mers and 0.0892 % of ANNNNAAN 8-mers.
Take ATTCGAAT: the binding signal in experiment [1] was 0.117 % of ANNNNAAN 8-mers; in experiment [2] it was 0.137 % of ANNNNAAN 8-mers; in experiment [3], 0.08 % of ANNNNAAN 8-mers; in experiment [4], 0.102 % of ANNNNAAN 8-mers.
For AGTCAAAT, in that order: 0.566 % of ANNNNAAN 8-mers, 0.367 % of ANNNNAAN 8-mers, 1.18 % of ANNNNAAN 8-mers and 1.04 % of ANNNNAAN 8-mers.
For AGCTGAAC, in that order: 0.0156 % of ANNNNAAN 8-mers, 0.0196 % of ANNNNAAN 8-mers, 0.0176 % of ANNNNAAN 8-mers and 0.019 % of ANNNNAAN 8-mers.
The corresponding values for AGGGAAAC are 0.0648 % of ANNNNAAN 8-mers, 0.0518 % of ANNNNAAN 8-mers, 0.0991 % of ANNNNAAN 8-mers and 0.0413 % of ANNNNAAN 8-mers.
For the sequence AAAGGAAT, the binding signal was 0.0953 % of ANNNNAAN 8-mers in experiment [1], 0.124 % of ANNNNAAN 8-mers in experiment [2], 0.0901 % of ANNNNAAN 8-mers in experiment [3] and 0.0925 % of ANNNNAAN 8-mers in experiment [4].
The corresponding values for AAGGTAAT are 0.122 % of ANNNNAAN 8-mers, 0.163 % of ANNNNAAN 8-mers, 0.0925 % of ANNNNAAN 8-mers and 0.128 % of ANNNNAAN 8-mers.
The corresponding values for AATAAAAT are 0.214 % of ANNNNAAN 8-mers, 0.214 % of ANNNNAAN 8-mers, 0.185 % of ANNNNAAN 8-mers and 0.164 % of ANNNNAAN 8-mers.
For ACCCTAAG, in that order: 0.0118 % of ANNNNAAN 8-mers, 0.0178 % of ANNNNAAN 8-mers, 0.0133 % of ANNNNAAN 8-mers and 0.0107 % of ANNNNAAN 8-mers.
